Data on 15 compounds can be found in the supplement of paper PMC12339681.

Where a name gives a salt, the structure may show the parent alone.

The test system of this experiment is PBMC-derived induced microglia-like cells (piMGLC). In words: synaptosome phagocytic index relative to DMSO control (fraction of DMSO); higher = more phagocytosis. To be noted: concentration: 10 uM (2 uM for compounds listed in Table S2); pretreatment time: 24 h; assay time: 3 h.
Regarding `Cc1ncc([N+](=O)[O-])n1CCO` [Metronidazole], the synaptosome phagocytic index turned out to be 0.51. The result for `N[C@@H]1CONC1=O` [D-Cycloserine] reads 0.834; that for `CC[C@H](CO)Nc1nc(NCc2ccccc2)c2ncn(C(C)C)c2n1` [Seliciclib], 0.569. The value for `Nc1cc(C(F)F)c(-c2nc(N3C4CCC3COC4)nc(N3C4CCC3COC4)n2)cn1` was 0.347; that for `CN1C(=O)C(Cc2c[nH]c3ccccc23)NC1=S` (stereo not given) [Necrostatin-1] was 0.88.

In the case of `Cc1ccc(N2CCN(Cc3nc4ccccc4[nH]3)CC2)cc1C`, the synaptosome phagocytic index was determined as 1.03. The value for `OCCOCCN1CCN(C(c2ccccc2)c2ccc(Cl)cc2)CC1` (stereo not given) [Hydroxyzine_(dihydrochloride)] was 0.957; that for `COc1ccccc1OCC(O)COC(N)=O` (stereo not given) [Methocarbamol] was 0.902. The value for `Nc1ccn([C@@H]2O[C@H](CO)[C@@H](O)[C@@H]2O)c(=O)n1` [Cytarabine] was 0.44; that for `CCCN[C@H]1CCc2nc(N)sc2C1` [Pramipexole] was 0.882; that for `COc1cc(C(=O)Nc2cc(OC(F)(F)F)ccc2-n2cncn2)ccc1OCC1CC1` was 0.921. The result for `Cc1cc(Oc2cncnc2)cc(C(=O)Nc2ccc(F)cn2)n1` [Auglurant] reads 1.03. With `CCc1c2c(nc3ccc(OC(=O)N4CCC(N5CCCCC5)CC4)cc13)-c1cc3c(c(=O)n1C2)COC(=O)[C@]3(O)CC` [Irinotecan], the synaptosome phagocytic index was found to be 0.692. The result for `CNS(=O)(=O)CCc1ccc2[nH]cc(C3CCN(C)CC3)c2c1` [Naratriptan_(hydrochloride)] reads 1.3. The value for `CC(C)CCN(CCC(C)C)C(=O)c1ccc2nc(-c3ccc(C#N)cc3)c(CCCN3CCCC3)n2c1` was 0.408.
